Test results taken from PubChem BioAssay AID1159580 (chemical genetic matrix, 2015).
Screen size: about 5,500 compounds; about 2,000 (36%) were called active. Another 18% or so got no clear call; they are omitted. Rule as the data show it: active = normalized growth mostly below about 0.91 (no sharp cut-off); inconclusive = no clear call, values can overlap the other calls; inactive = mostly above about 0.92. The list shows a part of the results.

Test: chemical genetic growth profiling, strain panel (AID 1159580);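 also: tested at 20 µM; growth read once vehicle control cultures reached saturation at 30 °C; 1 = growth at the plate median or of vehicle wells; lower values mean less growth of the strain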
Details: growth OD

Measured: normalized growth

Nc1ncnc2c1ncn2[C@@H]1O[C@H](CO)[C@@H](O)[C@@H]1O
inactive: S. cerevisiae deletion strains, locus YJR075W, strain HOC1, active compounds read low 1.02 | S. cerevisiae deletion strains, locus YKL009W, strain mrt4, active compounds read low 1.08 | S. cerevisiae deletion strains, locus YKL068W, active compounds read low 1.01 | S. cerevisiae deletion strains, locus YKL085W, strain MDH1 (second series), active compounds read low 1 | S. cerevisiae deletion strains, locus YKL085W, strain MDH1, active compounds read low 1 | S. cerevisiae deletion strains, locus YKL160W, strain elf1, active compounds read low 1 | S. cerevisiae deletion strains, locus YKL190W, strain CNB1, active compounds read low 0.996 | S. cerevisiae deletion strains, locus YKR001C, strain vps1, active compounds read low 1.04 | S. cerevisiae deletion strains, locus YKR026C, strain gcn3, active compounds read low 1.01 | S. cerevisiae deletion strains, locus YKR091W, strain srl3, active compounds read low 1.01 | S. cerevisiae deletion strains, locus YLL001W, strain dnm1, active compounds read low 1.02 | S. cerevisiae deletion strains, locus YLL026W, active compounds read low 1 | S. cerevisiae deletion strains, locus YLL041C, strain sdh2, active compounds read low 1.01 | S. cerevisiae deletion strains, locus YLR027C, strain aat2, active compounds read low 1.01 | S. cerevisiae deletion strains, locus YLR039C, strain RIC1, active compounds read low 1.02 | S. cerevisiae deletion strains, locus YLR058C, strain SHM2, active compounds read low 1.01 | S. cerevisiae deletion strains, locus YLR102C, strain apc9, active compounds read low 1.02 | S. cerevisiae deletion strains, locus YLR113W, strain HOG1, active compounds read low 1 | S. cerevisiae deletion strains, locus YLR221C, strain rsa3, active compounds read low 1.01 | S. cerevisiae deletion strains, locus YLR258W, strain gsy2, active compounds read low 1.01 | S. cerevisiae deletion strains, locus YLR262C, strain YPT6 (second series), active compounds read low 1.03 | S. cerevisiae deletion strains, locus YLR262C, strain YPT6, active compounds read low 1.03 | S. cerevisiae deletion strains, locus YLR268W, strain sec22, active compounds read low 1.04 | S. cerevisiae deletion strains, locus YLR320W, strain mms22, active compounds read low 1 | S. cerevisiae deletion strains, locus YLR330W, strain CHS5, active compounds read low 1.01 | S. cerevisiae deletion strains, locus YLR342W, strain FKS1 (second series), active compounds read low 0.989 | S. cerevisiae deletion strains, locus YLR342W, strain FKS1, active compounds read low 1.01 | S. cerevisiae deletion strains, locus YLR357W, strain rsc2, active compounds read low 1.04 | S. cerevisiae deletion strains, locus YLR370C, strain arc18, active compounds read low 1.02 | S. cerevisiae deletion strains, locus YLR371W, strain rom2, active compounds read low 1.02 | S. cerevisiae deletion strains, locus YLR384C, strain iki3, active compounds read low 1.01 | S. cerevisiae deletion strains, locus YLR418C, strain cdc73, active compounds read low 1.05 | S. cerevisiae deletion strains, locus YML016C, strain PPZ1, active compounds read low 1.01 | S. cerevisiae deletion strains, locus YML032C, strain rad52, active compounds read low 1.03 | S. cerevisiae deletion strains, locus YML120C, strain ndi1, active compounds read low 1.01 | S. cerevisiae deletion strains, locus YML124C, strain tub3, active compounds read low 1.03 | S. cerevisiae deletion strains, locus YMR058W, strain fet3, active compounds read low 1.02 | S. cerevisiae deletion strains, locus YMR078C, strain ctf18, active compounds read low 1.03 | S. cerevisiae deletion strains, locus YMR125W, strain sto1, active compounds read low 1.01 | S. cerevisiae deletion strains, locus YMR129W, active compounds read low 1.01 | S. cerevisiae deletion strains, locus YMR205C, strain PFK2, active compounds read low 1.03 | S. cerevisiae deletion strains, locus YMR223W, strain ubp8, active compounds read low 1.03 | S. cerevisiae deletion strains, locus YMR231W, strain pep5, active compounds read low 1.01 | S. cerevisiae deletion strains, locus YMR263W, strain SAP30, active compounds read low 1.01 | S. cerevisiae deletion strains, locus YMR307W, strain GAS1, active compounds read low 1.01 | S. cerevisiae deletion strains, locus YNL067W, strain RPL9B, active compounds read low 1.01 | S. cerevisiae deletion strains, locus YNL071W, strain lat1, active compounds read low 1.02 | S. cerevisiae deletion strains, locus YNL128W, strain TEP1, active compounds read low 1.02 | S. cerevisiae deletion strains, locus YNL153C, strain GIM3, active compounds read low 1.01 | S. cerevisiae deletion strains, locus YNL183C, strain NPR1, active compounds read low 0.952 | S. cerevisiae deletion strains, locus YNL209W, strain ssb2, active compounds read low 1.01 | S. cerevisiae deletion strains, locus YNL233W, strain BNI4, active compounds read low 1.02 | S. cerevisiae deletion strains, locus YNL248C, strain rpa49, active compounds read low 1.01 | S. cerevisiae deletion strains, locus YNL250W, strain rad50, active compounds read low 1.03 | S. cerevisiae deletion strains, locus YNL271C, strain bni1, active compounds read low 1.03 | S. cerevisiae deletion strains, locus YNL298W, strain CLA4, active compounds read low 1.02 | S. cerevisiae deletion strains, locus YNL307C, strain MCK1, active compounds read low 1.03 | S. cerevisiae deletion strains, locus YNL322C, strain KRE1 (second series), active compounds read low 1.02 | S. cerevisiae deletion strains, locus YNL322C, strain KRE1, active compounds read low 1.01 | S. cerevisiae deletion strains, locus YNR049C, strain mso1, active compounds read low 1.02 | S. cerevisiae deletion strains, locus YNR052C, strain pop2, active compounds read low 1.03 | S. cerevisiae deletion strains, locus YOL006C, strain TOP1, active compounds read low 1.06 | S. cerevisiae deletion strains, locus YOL012C, strain htz1 1.2 | S. cerevisiae deletion strains, locus YOL147C, strain pex11, active compounds read low 1.03 | S. cerevisiae deletion strains, locus YOR001W, strain rrp6, active compounds read low 1.02 | S. cerevisiae deletion strains, locus YOR061W, strain CKA2, active compounds read low 1.02 | S. cerevisiae deletion strains, locus YOR069W, strain VPS5, active compounds read low 1 | S. cerevisiae deletion strains, locus YOR070C, strain gyp1, active compounds read low 1.02 | S. cerevisiae deletion strains, locus YOR080W, strain dia2, active compounds read low 1 | S. cerevisiae deletion strains, locus YOR083W, strain WHI5, active compounds read low 1.01 | S. cerevisiae deletion strains, locus YOR106W, strain vam3, active compounds read low 1.01 | S. cerevisiae deletion strains, locus YOR136W, strain idh2, active compounds read low 1.03 | S. cerevisiae deletion strains, locus YOR144C, strain elg1, active compounds read low 1.03 | S. cerevisiae deletion strains, locus YOR184W, strain ser1, active compounds read low 1.05 | S. cerevisiae deletion strains, locus YOR231W, strain MKK1, active compounds read low 0.981 | S. cerevisiae deletion strains, locus YOR265W, strain rbl2, active compounds read low 1 | S. cerevisiae deletion strains, locus YOR270C, strain vph1, active compounds read low 1.06 | S. cerevisiae deletion strains, locus YOR290C, strain snf2, active compounds read low 1.03 | S. cerevisiae deletion strains, locus YOR316C, strain cot1, active compounds read low 1.03 | S. cerevisiae deletion strains, locus YPL051W, strain arl3, active compounds read low 1.01 | S. cerevisiae deletion strains, locus YPL055C, strain LGE1, active compounds read low 1.04 | S. cerevisiae deletion strains, locus YPL078C, strain atp4, active compounds read low 1.02 | S. cerevisiae deletion strains, locus YPL106C, strain sse1, active compounds read low 1.02 | S. cerevisiae deletion strains, locus YPL240C, strain hsp82, active compounds read low 1.03 | S. cerevisiae deletion strains, locus YPL241C, strain CIN2, active compounds read low 1 | S. cerevisiae deletion strains, locus YPL256C, strain CLN2, active compounds read low 0.963 | S. cerevisiae deletion strains, locus YPR119W, strain clb2, active compounds read low 1.03 | S. cerevisiae deletion strains, locus YPR141C, strain kar3, active compounds read low 1.03 | S. cerevisiae deletion strains, locus YPR163C, strain tif3, active compounds read low 1.04 | S. cerevisiae deletion strains, locus YPR167C, strain met16, active compounds read low 1.03 | S. cerevisiae deletion strains, strain wtn01, active compounds read low 1.02 | S. cerevisiae strains, strain wild type, active compounds read low 1.01
